Sampled rows, rich in hits. Any-hit rate of the full collection: about 2.4%.
D2 antag = D2 dopamine receptor (human) antagonism; P14416; HEK293 TREx D2 cells, calcium flux, dopamine EC80; inhibition, % at 10 µM; actives 2% (n = 340,000); in the data active = inhibition above about 30%; inactive = below that, where a call was filed; note: 0% is about no effect
Target sequence (P14416 whole entry, looked up): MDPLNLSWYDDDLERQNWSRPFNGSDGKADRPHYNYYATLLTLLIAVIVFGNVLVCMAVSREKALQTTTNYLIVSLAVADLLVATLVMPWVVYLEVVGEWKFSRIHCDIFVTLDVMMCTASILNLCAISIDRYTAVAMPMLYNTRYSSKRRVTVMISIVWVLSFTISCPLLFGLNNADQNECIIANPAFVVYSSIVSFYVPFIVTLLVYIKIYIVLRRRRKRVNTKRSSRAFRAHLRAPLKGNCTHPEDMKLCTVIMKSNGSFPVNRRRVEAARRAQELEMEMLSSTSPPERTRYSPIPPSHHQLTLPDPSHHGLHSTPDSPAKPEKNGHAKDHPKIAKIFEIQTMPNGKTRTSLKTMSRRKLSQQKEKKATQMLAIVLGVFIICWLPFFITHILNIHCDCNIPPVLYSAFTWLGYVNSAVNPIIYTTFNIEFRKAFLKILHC
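In this primary screen, negative modulation is detected by tracking calcium flux after an EC80 dopamine challenge in inducible HEK293 T-REx D2 cells preexposed to test compound for 180 s.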
D2 PAM-1 = D2 dopamine receptor (human) potentiation; P14416; HEK293 T-REx D2, calcium flux, EC20 dopamine potentiation; actives 0.34% (n = 340,000); potentiation, % at 10 µM;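 active = potentiation over 3 SD above the plate norm, cut at about 30% in these data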; note: 0% is about no effect
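Primary screen. Calcium kinetics in induced HEK293 T-REx D2 cells: compound pre-addition 180 s, EC20 dopamine, 180 s more.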
D2 ag-1 = human D2 receptor agonism in beta-arrestin assay; P14416; DiscoveRx PathHunter D2 beta-arrestin, luminescence, 90 min; 100% = 57 uM dopamine signal; activation, % (concentration not given with the values); actives 0.084% (n = 360,000); in the data active = activation above about 40%; inconclusive = between about 15% and that limit
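DiscoveRx PathHunter D2 beta-arrestin cells (2,100/well) attached overnight, then compound-stimulated 90 min at 37 C in HBSS/10 mM HEPES/0.1% Tween-20 buffer; beta-galactosidase complementation read by luminescence after 1 h at ambient temperature. Dopamine 57 uM final (EC100) as control.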
D2 PAM-2 = positive allosteric modulators of human D2 dopamine receptor. DiscoveRx D2 beta-arrestin cells, luminescence, 90 min; 100% = 57 uM dopamine signal. potentiation, % (no concentration beside the values). P14416. actives 0.23% (n = 360,000). AID 624464; in the data active = potentiation above about 50%; inconclusive = mostly about 30% to 49%
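PathHunter beta-arrestin assay in DiscoveRx D2 cells. Compounds were added with an EC20 of dopamine (50 nM final) for 90 min at 37 deg C. Luminescence was read 1 h after detection reagent, with 57 uM dopamine as the EC100 control.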
D2 ag-2 = agonists of human D2 dopamine receptor; actives 0.53% (n = 340,000); HEK293 T-REx D2 cells, calcium flux agonist mode; activation, % at 2 µM; P14416;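 active = activation over 3 SD above normal in the single-dose calcium agonist read, cut at about 30% in these data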; note: 0% is about no effect
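Calcium-flux readout, 1 cycle/sec over 180 s following compound pin transfer, in inducible HEK293 Trex D2 cells (force-coupled); dopamine controls included. Positive calcium responses during this window marked compounds as potential agonists.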
* = called active by the depositor; ? = inconclusive; . = no result given.

SMILES	D2 antag	D2 PAM-1	D2 ag-1	D2 PAM-2	D2 ag-2
O=[N+]([O-])c1ccc(C=CC=Cc2ccccc2)cc1	.	.	1.1	-3.9	.
CN(c1ccc(OCC(=O)Nc2ccccc2C(=O)O)cc1)S(=O)(=O)c1ccc(Cl)cc1	.	.	2.4	62.2*	.
COc1ccc(CCNC(=O)NC2CCCCC2)cc1	30.8*	5.2	-0.9	1.1	0.1
COc1ccc(-c2cc(C)no2)cc1S(=O)(=O)NCCCN1CCCCCC1	33.7*	-2.4	-2.6	-35.1	0.0
COc1cccc(-n2nnc3c(=O)n(CC(=O)OCc4ccccc4)cnc32)c1	-7.4	50.4*	2.4	4.6	0.2
Cc1nc2ccccn2c(=O)c1NC(=O)c1ccc(C(F)(F)F)cc1	.	-3.3	.	.	-1.4
CCN(CC)C(=O)CSc1nc2nc(C)cc(C)c2c(=O)[nH]1	-15.1	-5.6	2.1	-2.2	-0.3
Cc1ccc2c(c1)N(CC(=O)NCCc1c[nH]c3ccccc13)C(=O)CO2	12.0	60.2*	-0.7	-2.4	0.7
CC1CCCC(C)N1CCCNC(=O)c1ccc2nc(N3CCOCC3)sc2c1 (centres undefined)	.	5.5	-7.2	-15.2	.
COc1cc(NC(=O)CCCC(=O)OCC(F)(F)C(F)F)nc(OC)n1	52.2*	6.4	-0.2	9.8	-1.2
COc1cccc(C(=O)NC2CC3CCCC(C2)N3CC(=O)Nc2ccccc2C(F)(F)F)c1 (centres undefined)	-21.4	-16.5	0.8	-5.2	1.1
O=C(NCc1ccccc1C(F)(F)F)C1CC(c2cc(C(F)(F)F)cc(C(F)(F)F)c2)=NO1 (centres undefined)	7.7	3.3	2.5	6.4	0.1
CC(C)c1onc(C(=O)Nc2cccc(O)c2)c1[N+](=O)[O-]	6.9	-9.0	9.3	6.0	0.2
COc1cc(OC)cc(C(=O)N2CCN(C(=O)c3cccc(F)c3)CC2)c1	30.8*	-1.1	0.8	5.5	0.2
Cc1ccccc1NC(=O)Cn1c(SCC(=O)Nc2ccc(F)cc2)nc2ccccc21	.	11.1	.	.	1.1
Cc1ccc(Cn2c(CNC(=O)Cc3cccc([N+](=O)[O-])c3)nc3cccnc32)cc1	.	-5.9	.	.	-1.2
O=C(NCc1ccco1)c1ccc2c(c1)C(=O)c1ccccc1-2	30.0*	13.8	2.6	-6.9	-1.9
C=CCOc1ccc(/C=C/C(=O)OCC(=O)NCC2CCCCC2)cc1	4.8	13.6	-2.2	-33.1	-0.6
O=C(NCc1ccc(F)cc1)c1cccc(N2CCCS2(=O)=O)c1	.	-0.5	.	.	0.4
COc1ccc(N2CCN(CCC(N)=O)CC2)cc1	-8.1	-8.1	3.8	-7.5	-0.3
COc1ccc(-c2cc(C(F)(F)F)nc(SCCC(=O)Nc3ccc(OC)c(OC)c3)n2)cc1	.	2.0	.	.	-0.4
N#Cc1ccc(NC(=O)c2ccc3c(c2)nnn3C2CCCC2)cc1	.	5.5	.	.	0.0
O=C(CCn1c(=O)oc2ccccc21)Nc1ccccc1	0.7	-2.2	4.8	-11.9	0.7
COc1cccc(-c2nn(C)c3sc(C(=O)NCc4ccco4)cc23)c1	36.2*	-17.0	-3.0	-27.8	0.1
S=c1[nH]c(-c2ccccc2)cn1/N=C/c1ccc(Br)cc1	36.5*	-25.0	-1.0	-18.5	0.3
SMILES	D2 antag	D2 PAM-1	D2 ag-1	D2 PAM-2	D2 ag-2
COC(=O)CNC(=O)c1cccs1	65.9*	-7.6	-2.3	4.9	0.5
CC(C(=O)OCC(=O)c1ccc(Br)cc1)N1C(=O)C2C3C=CC(C3)C2C1=O (centres undefined)	-19.6	32.2*	-3.3	-1.2	2.4
Cc1sc(NC(=S)NC(=O)c2ccco2)c(C(N)=O)c1C	-6.3	3.8	-3.1	-3.5	-0.2
O=S(=O)(c1ccccc1)N1CCCN(S(=O)(=O)c2ccccc2)CC1	3.0	-4.2	3.8	-9.8	-0.4
COc1ccc(-n2nnnc2-c2cccc(OC)c2)cc1	35.6*	-2.4	-0.5	11.6	0.4
COc1cc2cc(C(c3nnnn3C3CCCC3)N3CCc4ccccc43)c(=O)[nH]c2cc1OC (centres undefined)	-1.6	4.4	2.3	-4.5	0.2
Cc1ccc(-n2cccn2)c(CN2CCCC(C(=O)c3sccc3C)C2)c1 (centres undefined)	72.6*	-14.3	-3.8	-12.8	1.4
O=C(NC1CCCC1)c1ccccc1OCc1ccccc1	-11.2	3.6	1.0	-6.5	1.2
O=[N+]([O-])c1cc(-c2ccc(/C=N/c3nc4ccccn4c3-c3ccco3)o2)ccc1Cl	10.3	4.4	8.5	70.4*	0.1
COc1cc(C)ccc1OCCSc1nc2ccc(NC(=O)c3cccs3)cc2s1	.	-11.2	.	.	1.6
COc1ccc(S(=O)(=O)Nc2ccc(S(=O)(=O)Nc3nccs3)cc2)cc1	49.6*	-0.9	-1.7	1.2	-0.5
Oc1ccc2ccccc2c1C=NC12CN3CCN(CN(C3)C1)C2	.	.	11.5	102.5*	.
Cc1oc(-c2ccccc2)nc1CSc1nc2c(c(=O)[nH]1)CCC2	35.1*	6.4	1.9	-1.7	-0.3
CCc1nc2sc3c(N4CCC(C)CC4)ncnc3c2c2c1CCCC2	.	-4.0	.	.	.
COCCNC(=O)C1(C)CCN(C(=O)c2sccc2C)C1 (centres undefined)	.	.	-5.3	-4.4	.
Cc1cc(=O)[nH]c(N/N=C/c2ccc(-c3ccc(F)cc3)o2)n1	48.3*	-8.6	-3.8	-5.8	-0.6
CS(=O)(=O)Nc1cccc(C2=NN(S(=O)(=O)c3ccc(F)cc3)C(c3cccs3)C2)c1 (centres undefined)	31.2*	-7.9	-3.5	-8.0	3.7
O=C1CN(C(=O)COc2ccc(F)cc2Cl)c2ccccc2N1	14.8	1.5	-0.1	6.5	-0.2
CC1=C(C(=O)Nc2ccccc2)C(c2cccs2)n2nnnc2N1 (centres undefined)	35.8*	2.3	-1.6	-8.2	-0.6
O=c1[nH]c(C2CCN(S(=O)(=O)c3ccccc3C(F)(F)F)CC2)nc2c1nnn2Cc1cccc(F)c1	42.7*	5.1	5.5	-0.6	0.4
Cc1cc(NC(=O)c2ccccc2)ncc1NC(=O)c1cccs1	36.4*	1.2	2.4	-2.7	-0.9
COc1cc(/C=C2\SC(c3ccc(C)cc3)=NC2=O)ccc1O	32.1*	-4.4	-3.5	-16.7	3.6
CCOC(=O)c1c(SCC(=O)Nc2nc3ccc(C)cc3s2)nc(=O)[nH]c1C	.	17.2	.	.	0.3
COCCNC(=O)CSc1nc(-c2ccccc2C)nc2c1c(=O)n(C)c(=O)n2C	.	-6.5	.	.	0.4

Screening results from PubChem.
